From PubChem BioAssay (EPA / NIEHS)
Results filed as inconclusive are left out. Activity calls are given as the source filed them. How the source made its calls, unless noted: active means hit-call score of the fitted dose curve at least 0.9, where 1 is the maximum; inactive means score below 0.9.

How the values were obtained:
[1] = CCTE_Padilla_ZF_Score.Craniofacial: CCTE's 144 Hour Post-fertilization zebrafish Assay Score for Craniofacial Malformation, Padilla Lab (AID 2284405)
How it was run: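 Craniofacial defects were scored at 6 dpf by two blinded observers using stereomicroscopy. Exposure of wild-type embryos began at 6–8 hpf in sealed wells of 10% Hanks' solution at 26C, with chemical removed by rinsing at 5 dpf.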

[2] = CCTE_Padilla_ZF_Score.Edema: CCTE's 144 Hour Post-fertilization zebrafish Assay Score for Edema Malformation, Padilla Lab (AID 2284406)
How it was run: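 Edema scored at 6 dpf by two blinded observers under a stereo microscope, in single outbred wild-type larvae exposed from 6-8 hpf in sealed wells (Hanks', 26C, 14:10 h light) and chemical-free after a 5 dpf rinse.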

[3] = CCTE_Padilla_ZF_Score.Swim_bladder: CCTE's 144 Hour Post-fertilization zebrafish Assay Score for Swim Bladder Malformation, Padilla Lab (AID 2284408)
How it was run: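 Swim bladder inflation scored at 6 dpf by two blinded observers under a stereo microscope. Exposure ran from 6–8 hpf in sealed wells of 10% Hanks' at 26C, with rinsing at 5 dpf; DMSO served as baseline.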

[4] = CCTE_Padilla_ZF_Score.Living: CCTE's 144 Hour Post-fertilization zebrafish Assay Score for Viability, Padilla Lab (AID 2284410);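 further: larval death at 6 dpf judged by absent heartbeat or coagulation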
How it was run: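 Mortality at 6 dpf, judged as absent heartbeat or coagulation by two blinded observers, after sealed static exposure beginning at 6–8 hpf at 26C. Larvae were rinsed free of chemical at 5 dpf, and activity was fitted relative to DMSO.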

[5] = Tanguay_ZF_120hpf_MO24: Oregon State University Tanguay Lab 24 Hour Post-fertilization zebrafish Assay for Mortality (AID 2284389)
How it was run: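 Embryo death at 24 hpf was recorded as present or absent in Tropical 5D zebrafish, dechorionated at 4 hpf and dosed statically from 6 hpf (28C, 0.64% DMSO); 5 uM trimethyltin chloride served as positive control.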

[6] = Tanguay_ZF_120hpf_DP24: Oregon State University Tanguay Lab 24 Hour Post-fertilization zebrafish Assay for Delayed Development (AID 2284390)
How it was run: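 Scored at 24 hpf as a binary present/absent call of delayed development by brightfield, with dead embryos not assessed. Embryos (5D wild type, chorion removed with pronase at 4 hpf) dosed statically from 6 hpf at 28 C in 0.64% DMSO.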

[7] = Tanguay_ZF_120hpf_CRAN: Oregon State University Tanguay Lab 120 Hour Post-fertilization zebrafish Assay for Craniofacial Malformation (AID 2284397)
How it was run: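 Scoring of craniofacial malformation as a binary endpoint was done at 120 hpf by brightfield microscopy and was not done in dead embryos. Exposure was static, starting at 6 hpf, in dechorionated wild-type embryos held singly at 28C with 0.64% DMSO final.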

[8] = Tanguay_ZF_120hpf_AXIS: Oregon State University Tanguay Lab 120 Hour Post-fertilization zebrafish Assay for Axial Malformation (AID 2284398)
How it was run: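 Scoring was binary (present or absent) for body-axis defects, judged by brightfield imaging at 120 hpf in surviving larvae. Exposure was static at 28C from 6 hpf in chorion-free 5D wild-type embryos, with 0.64% DMSO vehicle.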

[9] = Tanguay_ZF_120hpf_MORT: Oregon State University Tanguay Lab 120 Hour Post-fertilization zebrafish Assay for Mortality (AID 2284399)
How it was run: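 Mortality, recorded present/absent via brightfield imaging at 24 and 120 hpf, in 5D zebrafish embryos exposed statically from 6 hpf after pronase chorion removal. Exposure at 28C, 0.64% DMSO vehicle, DMSO baseline.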

[10] = Tanguay_ZF_120hpf_EDEM: Oregon State University Tanguay Lab 120 Hour Post-fertilization zebrafish Assay for Edema Malformation (AID 2284400)
How it was run: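 Edema recorded as a binary endpoint under brightfield at 120 hpf, excluding embryos that died. Exposure was static, sealed, 28C, from 6 hpf in dechorionated wild-type larvae, final DMSO 0.64%, DMSO as baseline.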

[11] = Tanguay_ZF_120hpf_BRN: Oregon State University Tanguay Lab 120 Hour Post-fertilization zebrafish Assay for Brain Region Malformation (AID 2284402)
How it was run: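 Binary brightfield scoring of brain malformation at 120 hpf in 5D wild-type larvae, chorion removed with pronase at 4 hpf. Static exposure began at 6 hpf, 28C, sealed plates, DMSO 0.64% (vol/vol) as vehicle baseline.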

[12] = Tanguay_ZF_120hpf_TCHR: Oregon State University Tanguay Lab 120 Hour Post-fertilization zebrafish Assay for Touch Responsive (AID 2284403)
How it was run: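 Binary touch-response calls are made at 120 hpf in 5D wild-type zebrafish larvae. These larvae were dechorionated with pronase and exposed singly from 6 hpf in sealed, dark plates at 28 °C with 0.64% DMSO final; dead embryos are excluded.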

[13] = Tanguay_ZF_120hpf_ANY: Oregon State University Tanguay Lab 120 Hour Post-fertilization zebrafish Assay for Any Mortality and Malformation (AID 2284404)
How it was run: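 Dechorionated Tropical 5D wild-type embryos, one per well from 6 hpf, static exposure in sealed, dark plates at 28C until 120 hpf, 0.64% DMSO final. Brightfield scoring of mortality and malformations as binary presence/absence, pooling 13 morphology endpoints.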

[14] = test system: SRY-box transcription factor 17 (SOX17) Protein Expression, Deisenroth Lab, SOX17 (gene 64321); experiment: CCTE_Deisenroth_DEVTOX-GLR_legacy_Sox17: (Legacy) CCTE's DevTox GLR-Endo Assay Evaluation of SRY-box transcription factor 17 (SOX17) Protein Expression, Deisenroth Lab (AID 2284341); conditions: actives raise or lower the signal
How it was run: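 Using the RUES2-GLR line, compounds are tested as 10-point series during 48-h defined-media differentiation. Sox17 reporter fluorescence per cell determines positivity; endpoint is percentage positive, analysed bidirectionally versus DMSO baseline.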

[15] = test system: SRY-box transcription factor 2 (SOX2) Protein Expression, Deisenroth Lab, SOX2 (gene 6657); experiment: CCTE_Deisenroth_DEVTOX-GLR_legacy_Sox2: (Legacy) CCTE's DevTox GLR-Endo Assay Evaluation of SRY-box transcription factor 2 (SOX2) Protein Expression, Deisenroth Lab (AID 2284346)
How it was run: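 Read-out: fraction of Sox2+ cells by high-content fluorescence imaging of fixed RUES2-GLR cells after 48 h differentiation with two 24 h-spaced exposures. Positivity cutoff 5x BMAD above endoderm control median; 0.2% DMSO median subtracted.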

[16] = CCTE_Mundy_HCI_iCellGluta_NOG_NeuronCount: CCTE's Neurite Outgrowth Assay in iCellGluta cells for Neuron Count, Mundy Lab (AID 2284340; active means hit-call score of the fitted dose curve at least 0.9, where 1 is the maximum;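 further: cells fixed about 48 h after compound addition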)
How it was run: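 Neuron count read by automated high-content imaging of Hoechst 33342 and betaIII-tubulin/Alexa Fluor-488 labelling in human iPSC glutamatergic neurons. Activity fitted relative to DMSO.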

[17] = CCTE_Mundy_HCI_iCellGluta_NOG_NeuriteCount: CCTE's Neurite Outgrowth Assay in iCellGluta cells for Neurite Count, Mundy Lab (AID 2284342; active means hit-call score of the fitted dose curve at least 0.9, where 1 is the maximum;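 further: chemical exposure about 48 hours starting 2 hours after plating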)
SERPINA7 (gene 6906) = experiment: CCTE_GLTED_hTBG: CCTE's human Thyroxine-binding Globulin (TBG) Inhibition Assay, Great Lakes Toxicology and Ecology Division (GLTED) Lab (AID 2284343; active means hit-call score of the fitted dose curve at least 0.9, where 1 is the maximum;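 further: active chemicals lower fluorescence versus DMSO baseline by displacing probe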)
How it was run: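 Cell-free displacement of the fluorescent probe ANSA from human thyroxine-binding globulin after 2 h exposure. Read-out at ex 380/em 475 nm; DMSO baseline.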

Measured: AC50

NC(C(F)(F)F)C(F)(F)F
inactive: [1] | [2] | [3] | [4]

CN(CCO)S(=O)(=O)C(F)(F)C(F)(F)C(F)(F)C(F)(F)C(F)(F)C(F)(F)C(F)(F)C(F)(F)F
inactive: [5] | [6] | [9] | [11] | [1] | [2] | [3]
active: [7] 29.5 µM | [8] 29.6 µM | [10] 29.6 µM | [12] 29.6 µM | [13] 28.9 µM | [4] 10.7 µM

O=C1NS(=O)(=O)c2ccccc21
inactive: [14] | [15]

O=C1OC(=O)C(F)(F)C1(F)F
inactive: [1] | [2] | [3] | [4]

C=CC(=O)OCCC(F)(F)C(F)(F)C(F)(F)C(F)(F)C(F)(F)C(F)(F)C(F)(F)C(F)(F)F
not listed: [14] | [15] | SERPINA7 (gene 6906)
inactive: all other assays above

O=CC(F)(F)C(F)(F)C(F)(F)F
inactive: [1] | [2] | [3] | [4]

O=CC(F)(F)C(F)(F)C(F)(F)C(F)F
inactive: [1] | [2] | [3] | [4]

O=C(F)C(F)(F)C(F)(F)C(F)(F)C(=O)F
inactive: [1] | [2] | [3] | [4]

FC(F)=C(F)C(F)(F)C(F)(F)C(F)(F)C(F)F
inactive: [1] | [2] | [3] | [4]

FC(F)(F)C1(F)C(F)(F)C(F)(F)C(F)(F)C(F)(C(F)(F)F)C1(F)F (centres undefined)
inactive: [1] | [2] | [3] | [4]

O=P(O)(O)CCC(F)(F)C(F)(F)C(F)(F)C(F)(F)C(F)(F)C(F)(F)C(F)(F)C(F)(F)F
active: SERPINA7 (gene 6906) 95.6 µM | [2] 1.69 µM | [3] 10 µM | [4] 11.8 µM
not listed: [14] | [15] | [16]
inactive: all other assays above

O=C(O)CCC(F)(F)C(F)(F)C(F)(F)C(F)(F)C(F)(F)F
active: [2] 10.7 µM | [3] 10.9 µM | [4] 28.3 µM
not listed: [14] | [15] | [16] | [17] | SERPINA7 (gene 6906)
inactive: all other assays above

CCCCCCCCCC=CCC1CC(=O)OC1=O (centres undefined)
active: SERPINA7 (gene 6906) 60.7 µM

CN(Cc1cnc2nc(N)nc(N)c2n1)c1ccc(C(=O)N[C@@H](CCC(=O)O)C(=O)O)cc1
inactive: [14]
active: [15] 0.0109 µM

O=P(O)(O)CCC(F)(F)C(F)(F)C(F)(F)C(F)(F)C(F)(F)C(F)(F)F
active: [2] 23.9 µM | [4] 32.1 µM
not listed: [14] | [15] | SERPINA7 (gene 6906)
inactive: all other assays above
